According to PubChem BioAssay (NCI):
This is part of a sample that, as a whole, favours compounds with a hit. Of some 83,000 tested, about 20% had one in any assay.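 The endpoint reported here, percent growth, reads 100 for growth as untreated, 0 for no net growth and -100 for all cells dead.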 Calls of active or inactive are those of the source. The calls were made as follows: active = growth percent below 10; inactive = the rest.

These molecules were tested on HOP-62 NSCLC (assay: NCI-60 one-dose screen, 48 h (100 = growth as untreated, 0 = no growth, -100 = all killed)). Conditions: 10 µM unless noted.
COc1cc2oc(-c3cccc(C(=O)Nc4cccc([N+](=O)[O-])c4)c3)cc(=O)c2c(OC)c1OC was tested, and the growth was -13.4% (active).
For COc1cc2c(c(OC)c1OC)C(=O)CC(c1cccc(NC(=O)c3cc(N)ccc3Cl)c1)O2 (stereo not given), the growth was 77.3% (inactive).
In the case of CC(C)c1ccc2c(N)c(C(=O)Nc3cccc(C(F)(F)F)c3)sc2n1, the growth is reported as 62.6% (inactive).
With COc1cc(-c2cc(-c3cccc(OCC(=O)O)c3)[nH]c(=O)c2C#N)cc(OC)c1OC the growth was 99.1% (inactive).
With N#Cc1c(-c2ccc(Cl)cc2)nc2n[nH]c(-c3ccc(Cl)cc3)c2c1-c1ccc(C(F)(F)F)cc1 the growth was -24.2% (active).
CC1=C(C(=O)OCc2ccccc2)C(c2c(O)cc(O)cc2O)n2c(nc3ccccc32)N1 (stereo not given) was tested, and the growth was 47.8% (inactive).
For C=C1CC[C@@H]2[C@]3(C)COC(c4cn(-c5ccccc5)nc4-c4ccccc4)O[C@@H]3CC[C@@]2(C)[C@@H]1C/C=C1/C(=O)OC[C@H]1O (stereo not given in full), the growth was -68.1% (active).
With CN(C)CCCNC(=O)c1cc(NC(=O)c2cc(NC(=O)c3ccc(/C=C/c4ccccc4)cc3)cn2C)cn1C the growth was 74.1% (inactive).
In the case of O=C(NNc1ccccc1)n1c(=O)c2ccccc2c(=O)n1-c1ccccc1, the growth is reported as 90.7% (inactive).
For O=c1c2ccccc2nc(-c2ccccc2)n1/N=C/c1ccc2ccccc2c1, the growth was 55.7% (inactive).
CC(/C=C1\SC(=S)N(CCCC(=O)NC(CC(C)C)C(=O)O)C1=O)=C\c1ccccc1 (stereo not given) was tested, and the growth was 110% (inactive).
CCOc1ccc(C(=O)NC(=S)Nc2ccc(S(N)(=O)=O)cc2)cc1 was tested, and the growth was 102% [100 µM] (inactive).
In the case of NS(=O)(=O)c1ccc(-n2cc(-c3cccc(NC(=O)c4cc(C(F)(F)F)cc(C(F)(F)F)c4)c3)nn2)cc1, the growth is reported as 15% (inactive).
In the case of COc1cc(C2CC(c3cc(OC)c(OC)c(OC)c3)=NN2c2ccccc2)ccc1OCc1ccc(C)cc1 (stereo not given), the growth is reported as 99.6% (inactive).
Cc1ccc2c(N)c(C(=O)Nc3ccc(-c4ccccc4)cc3)sc2n1 was tested, and the growth was 63.5% (inactive).
C=C1CCC2C3(C)COC(c4ccccc4F)OC3CCC2(C)C1CC(O)C1=CCOC1=O (stereo not given) was tested, and the growth was 88.2% (inactive).
In the case of COc1cc(-c2ccc(/C=N/NC(=O)c3[nH]c4ccc(Br)cc4c3-c3ccccc3)o2)cc(OC)c1OC, the growth is reported as 62.6% (inactive).
CCCCc1c(Nn2cnnn2)no[n+]1[O-] was tested, and the growth was 81.6% (inactive).
With C=C1CC[C@@H]2[C@]3(C)COC(c4cn[nH]c4-c4ccccc4)O[C@@H]3CC[C@@]2(C)[C@@H]1C/C=C1/C(=O)OCC1O (stereo not given in full) the growth was 63.8% (inactive).
With CN(C)c1ccnc(NCCCSC(c2ccccc2)(c2ccccc2)c2ccccc2)c1 the growth was 74.3% (inactive).

Each molecule was assayed on NCI-H460 lung in the same assay as above. Conditions: 10 µM unless noted.
For COc1cc2oc(-c3cccc(C(=O)Nc4cccc([N+](=O)[O-])c4)c3)cc(=O)c2c(OC)c1OC, the growth was 32.3% (inactive).
In the case of COc1cc2c(c(OC)c1OC)C(=O)CC(c1cccc(NC(=O)c3cc(N)ccc3Cl)c1)O2 (stereo not given), the growth is reported as 67.2% (inactive).
CCOC(=O)/C=C/c1cccc2c1C(=O)NC(C)(c1cc3cc(Cl)ccc3oc1=O)N2 (stereo not given) was tested, and the growth was 47.4% (inactive).
With CC(C)c1ccc2c(N)c(C(=O)Nc3cccc(C(F)(F)F)c3)sc2n1 the growth was 67.7% (inactive).
In the case of O=C(C1=CNC(=S)NC1c1ccc(O)cc1)c1cc2ccccc2oc1=O (stereo not given), the growth is reported as 108% (inactive).
In the case of COc1cc(-c2cc(-c3cccc(OCC(=O)O)c3)[nH]c(=O)c2C#N)cc(OC)c1OC, the growth is reported as 111% (inactive).
COc1cccc(-c2nc(Nc3ccc(S(N)(=O)=O)cc3)c3ccccc3n2)c1 was tested, and the growth was 18.4% (inactive).
For N#Cc1c(-c2ccc(Cl)cc2)nc2n[nH]c(-c3ccc(Cl)cc3)c2c1-c1ccc(C(F)(F)F)cc1, the growth was -49.1% (active).
With CC12CC[C@@H]3[C@]4(C)COC(c5cn[nH]c5-c5ccc(Br)cc5)O[C@@H]4CC[C@@]3(C)[C@@H]1CC(C1=CCOC1=O)O2 (stereo not given in full) the growth was 35.4% (inactive).
In the case of CC1=C(C(=O)OCc2ccccc2)C(c2c(O)cc(O)cc2O)n2c(nc3ccccc32)N1 (stereo not given), the growth is reported as 29.6% (inactive).
COc1ccc2[nH]c(O)c(N=NC(=O)Cn3c(-c4ccccc4)nc4cc(C)ccc43)c2c1 was tested, and the growth was 44.3% (inactive).
In the case of C=C1CC[C@@H]2[C@]3(C)COC(c4cn(-c5ccccc5)nc4-c4ccccc4)O[C@@H]3CC[C@@]2(C)[C@@H]1C/C=C1/C(=O)OC[C@H]1O (stereo not given in full), the growth is reported as -75.9% (active).
CN(C)CCCNC(=O)c1cc(NC(=O)c2cc(NC(=O)c3ccc(/C=C/c4ccccc4)cc3)cn2C)cn1C was tested, and the growth was 19.5% (inactive).
With O=C(NNc1ccccc1)n1c(=O)c2ccccc2c(=O)n1-c1ccccc1 the growth was 105% (inactive).
With C(=C\c1cc(/C=C/c2ccccc2)c2ccccc2n1)/c1ccccc1 the growth was 102% (inactive).
With COc1cc2c(c(OC)c1OC)C(=O)CC(c1cccc(NC(=O)c3cc([N+](=O)[O-])ccc3Cl)c1)O2 (stereo not given) the growth was 30.8% (inactive).
With O=c1c2ccccc2nc(-c2ccccc2)n1/N=C/c1ccc2ccccc2c1 the growth was 8.58% (active).
CC(/C=C1\SC(=S)N(CCCC(=O)NC(CC(C)C)C(=O)O)C1=O)=C\c1ccccc1 (stereo not given) was tested, and the growth was 99.8% (inactive).
In the case of CCOc1ccc(C(=O)NC(=S)Nc2ccc(S(N)(=O)=O)cc2)cc1, the growth is reported as 102% [100 µM] (inactive).
For O=C(CCN1C(=O)/C(=C/c2ccc(F)cc2)SC1=S)N1CCOCC1, the growth was 68.6% (inactive).
With CC1(C)CC[C@]2(C(=O)Nc3ccc(F)cc3)CC[C@]3(C)C(=CCC4[C@@]5(C)C[C@@H](O)[C@H](O)[C@@](C)(CO)C5CC[C@]43C)C2C1 (stereo not given in full) the growth was 30.8% (inactive).
In the case of NS(=O)(=O)c1ccc(-n2cc(-c3cccc(NC(=O)c4cc(C(F)(F)F)cc(C(F)(F)F)c4)c3)nn2)cc1, the growth is reported as 71.4% (inactive).
With COc1cc(C2CC(c3cc(OC)c(OC)c(OC)c3)=NN2c2ccccc2)ccc1OCc1ccc(C)cc1 (stereo not given) the growth was 99.3% (inactive).
With Cc1ccc2c(N)c(C(=O)Nc3ccc(-c4ccccc4)cc3)sc2n1 the growth was 73% (inactive).
In the case of C=C1CCC2C3(C)COC(c4ccccc4F)OC3CCC2(C)C1CC(O)C1=CCOC1=O (stereo not given), the growth is reported as 82.3% (inactive).
With COc1ccc(-c2nnc3ccc(N/N=C/c4ccc(C)cc4)nn23)cc1 the growth was 51.2% (inactive).
COc1cc(-c2ccc(/C=N/NC(=O)c3[nH]c4ccc(Br)cc4c3-c3ccccc3)o2)cc(OC)c1OC was tested, and the growth was 62.8% (inactive).
With COc1ccc2c(c1)c(-c1cc3nc(-c4cn(C)c5ncccc45)cc(N)n3n1)cn2C the growth was -25.5% (active).
With O=C(COc1ccc(NC(=O)Nc2ccccc2)cc1)N=Nc1c(O)[nH]c2ccc([N+](=O)[O-])cc12 the growth was 49.1% (inactive).
CCCCc1c(Nn2cnnn2)no[n+]1[O-] was tested, and the growth was 36.5% (inactive).
C=C1CC[C@@H]2[C@]3(C)COC(c4cn[nH]c4-c4ccccc4)O[C@@H]3CC[C@@]2(C)[C@@H]1C/C=C1/C(=O)OCC1O (stereo not given in full) was tested, and the growth was 18% (inactive).
With CN(C)c1ccnc(NCCCSC(c2ccccc2)(c2ccccc2)c2ccccc2)c1 the growth was -19.2% (active).
For CC12CC[C@@H]3[C@]4(C)COC(c5cn[nH]c5-c5cccc(Br)c5)O[C@@H]4CC[C@@]3(C)[C@@H]1CC(C1=CCOC1=O)O2 (stereo not given in full), the growth was 23.7% (inactive).
In the case of Brc1ccc(-c2n(Cc3ccc4ccccc4c3)c(-c3ccccc3)c(-c3ccccc3)[n+]2Cc2ccc3ccccc3c2)cc1, the growth is reported as -81.3% (active).
For O=C(NN1C(=O)/C(=C/C=C/c2ccc([N+](=O)[O-])o2)SC1=S)c1ccc(Cl)cc1, the growth was -72.7% (active).
